Reference: PubChem BioAssay AID1851 (National Center for Advancing Translational Sciences (NCATS), 2009)
Where “and” joins values, the source holds several entries; their conditions need not be identical. Equal values may be shown once. Among all 16,000 compounds or so, about 4,000 (25%) were called active. About 26% were inconclusive and are not listed. Calls follow the shape of the dose curve; as a rule, active = well fitted curve in the direction sought with a large enough effect; inconclusive = small, poorly fitted or top-dose-only effect, or effect the other way; inactive = no such curve, though single readings can be large or run the other way. The list is a sample of the results.

Biological target: Cytochrome P450 2C9 (Homo sapiens) (UniProt P11712)
Test: Cytochrome panel assay with activity outcomes
Settings: recombinant CYP, pro-luciferin dealkylation, luminescence, p450-cyp2c9; series mostly up to 57.1 µM; activity, negative = inhibition: at the top concentration
% is scaled to controls: 0 for no effect and ±100 for the full control effect.

Cytochrome P450 2C9 (Homo sapiens), sequence (P11712 whole entry, looked up): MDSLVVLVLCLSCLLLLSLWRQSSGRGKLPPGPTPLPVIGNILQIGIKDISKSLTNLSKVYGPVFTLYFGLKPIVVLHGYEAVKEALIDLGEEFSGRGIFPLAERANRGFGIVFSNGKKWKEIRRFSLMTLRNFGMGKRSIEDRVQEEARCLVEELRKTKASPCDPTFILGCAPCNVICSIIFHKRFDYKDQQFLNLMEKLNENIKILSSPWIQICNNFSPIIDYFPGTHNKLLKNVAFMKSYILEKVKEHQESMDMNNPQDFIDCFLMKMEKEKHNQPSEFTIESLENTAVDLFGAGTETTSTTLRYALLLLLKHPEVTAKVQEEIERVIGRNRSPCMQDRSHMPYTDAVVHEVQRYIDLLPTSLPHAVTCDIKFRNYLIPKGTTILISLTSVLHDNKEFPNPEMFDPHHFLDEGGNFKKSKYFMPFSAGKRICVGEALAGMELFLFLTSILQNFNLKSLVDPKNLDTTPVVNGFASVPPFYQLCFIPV

activity, negative = inhibition, inactive:
CNc1cc(CS(=O)c2ccccc2)nc(-c2ccccc2)n1 (centres undefined) -22.8%, C=CC[C@H](N)C(=O)O -11%, NCCSc1nc(-c2ccccc2)c(-c2ccccc2)o1 -11.6% [at 11.4 µM], O=c1n(-c2ccccc2)c(=O)n2n1CC[C@H]1/C(=N\OC[C@@H](O)COCc3ccco3)[C@H]3O[C@@H]3[C@@H](O)[C@@H]12 19.1% [at 11.4 µM] and 17% [at 11.4 µM], COc1ccc(N=Cc2ccc(CNS(=O)(=O)c3ccc(Cl)cc3)o2)cc1 -5.91%, CCCn1c(=O)c2[nH]c(C3CCCC3)nc2n(CCC)c1=O -16.3%, C[N+](C)(C)CC[N+]1(C)Cc2c(Cl)c(Cl)c(Cl)c(Cl)c2C1 -8.79%, O=C(O)C(Cc1cccs1)C(=O)O -6.54% [at 11.4 µM], CN(C)Cc1ccccc1-c1ccc2ncnc(N(C)Cc3ccco3)c2c1 -5.32% [at 2.29 µM], Cc1[nH]c(N)nc(=S)c1CCCNc1ccccc1 -9.42% [at 11.4 µM], CCOc1ccc(NC(=O)N2CCC(C(N)=O)(N3CCCCC3)CC2)cc1 -18.2%, Cc1nc2ncnn2c(C)c1CCC(=O)NCc1ccccc1 -18.2%, O=C1c2ccccc2C(=O)N1CCSC(=S)N1CCOCC1 -12.5%

AC50, active:
COC(=O)c1cc(NS(=O)(=O)c2ccc(N3CCCCCC3)c([N+](=O)[O-])c2)cc(C(=O)OC)c1 2240 nM, CC1CCN(c2ccc(S(=O)(=O)Nc3cc(C(=O)O)cc(C(=O)O)c3)cc2[N+](=O)[O-])CC1 14100 nM, O=[N+]([O-])c1ccccc1N/N=C/c1c[nH]c2ccccc12 7940 nM, Oc1cccc2ccc(SSc3ccc4cccc(O)c4n3)nc12 1580 nM, O=C(Nc1ccc(Br)cc1)c1ccc(CSC2=NCCS2)cc1 7080 nM, NC(=O)c1ccc(C2SCC(=O)N2Cc2ccccc2)cc1 (centres undefined) 12600 nM, Cn1nc(C(F)(F)F)c(/C=N/OC(=O)c2ccccc2Cl)c1SCc1ccc(Cl)cc1 3980 nM, Cc1sc2nc(SCC(=O)C(C)(C)C)n(Cc3ccco3)c(=O)c2c1C 1580 nM, O=C(Nc1cccnc1Cl)C1c2ccccc2Oc2ccccc21 1120 nM, COC(=O)[C@@]1(Cc2ccc(F)cc2)[C@H]2c3cc(C(=O)N4CCCC4)n(Cc4cccc5ccccc45)c3C[C@H]2CN1C(=O)c1ccccc1 1580 nM, Cn1c(=O)cc(OCCCC(=O)N2CCN(c3ccccc3)CC2)c2ccccc21 2510 nM
